Here are results for nine compounds from PubChem BioAssay (NCI).

Structures are written as SMILES. Compounds without any hit were thinned out: in the full panel of roughly 79,000, 15% have a hit. Values without a mark were called inactive. The source made the active and inactive calls. No stated cut-off is given here; in the data, active means growth inhibition above about 70%; inactive means the rest.

A short description of experiment [1]: NCI Yeast Anticancer Drug Screen. Data for the rad50 strain (AID 155).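 Further: 0% = growth of vehicle-only cultures of the same strain.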 Particulars: S. cerevisiae rad50 strain growth inhibition, stronger effect = higher value. An outline of the steps: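 Readout: growth inhibition relative to vehicle-treated cultures. Compound exposure was carried out in a genetically defined yeast strain deficient in DNA damage repair.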
Experiment [2] in a line: NCI Yeast Anticancer Drug Screen. Data for the mec2-1 strain (AID 157). The conditions noted are these: S. cerevisiae mec2-1 strain, stronger effect = higher value. An outline of the steps:
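Cells of the genetically defined mec2-1 yeast strain are incubated with test compound. Inhibition of growth is calculated against vehicle-treated controls.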

Experiment [3] in a line: NCI Yeast Anticancer Drug Screen. Data for the sgs1 mgt1 strain (AID 161).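 Further: 0% = growth of cultures given vehicle only.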 The conditions noted are these: S. cerevisiae sgs1 mgt1 strain, stronger effect = higher value. An outline of the steps: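 Test agents were incubated with a DNA-repair-mutant yeast strain. Growth was then read and compared against vehicle-treated controls.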
Experiment [4] can be described thus: NCI Yeast Anticancer Drug Screen. Data for the cln2 rad14 strain (AID 165).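 Further: 0% = growth equal to vehicle treated cultures.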 Particulars: S. cerevisiae cln2 rad14 strain, stronger effect = higher value. An outline of the steps: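 The screen exposed genetically defined yeast (cln2 rad14) to test compounds and scored growth inhibition relative to vehicle-treated controls.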
The nature of experiment [5]: NCI Yeast Anticancer Drug Screen. Data for the bub3 strain (AID 167). The conditions noted are these: S. cerevisiae bub3 mutant strain, stronger effect = higher value. An outline of the steps: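 Readout: yeast growth inhibition, expressed relative to vehicle-only wells. The test organism is a mutant strain from a panel with lesions in DNA repair or checkpoint genes.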
Experiment [6] is described as follows: NCI Yeast Anticancer Drug Screen. Data for the mlh1 rad18 strain (AID 175). The conditions noted are these: S. cerevisiae mlh1 rad18 strain growth inhibition, stronger effect = higher value. An outline of the steps: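 Compound-treated yeast growth, normalised to vehicle controls. Strain bears defined DNA repair mutations.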
Setting [7] is: at 5.0 µM (retest, dose inferred, filed as 0.5).
The mark [8] stands for this setting: at 50.0 µM (retest, dose inferred, filed as 5.0).

Regarding `O[C@H]1[C@H]2c3cc4c(cc3CN3CCC(=C[C@@H]1O)[C@H]23)OCO4`, the growth inhibition in experiment [1] (setting [7]) is 13%; in experiment [1] (setting [8]), 98% (active); in experiment [1] (at 50.0 µM), 91.5% (active); in experiment [2] (setting [7]), 19%; in experiment [2] (setting [8]), 99% (active); in experiment [2] (at 50.0 µM), 93.6% (active). Further, the growth inhibition in experiment [3] (setting [7]) was 23%; in experiment [3] (setting [8]), 98% (active); in experiment [3] (at 50.0 µM), 93.2% (active); in experiment [4] (setting [7]), 77% (active); in experiment [4] (setting [8]) it was 98% (active); in experiment [4] (at 50.0 µM), 90.7% (active). The growth inhibition in experiment [5] (setting [7]) is 0%; in experiment [5] (setting [8]) it was 98% (active); in experiment [5] (at 50.0 µM), 91.2% (active); in experiment [6] (setting [7]), 26%; in experiment [6] (setting [8]), 99% (active); in experiment [6] (at 50.0 µM), 92.2% (active).
`O=[N+]([O-])c1ccc(Cc2nc3ccccc3s2)cc1`: the growth inhibition in experiment [1] (setting [7]) was 32%; in experiment [1] (setting [8]) it was 82% (active); in experiment [1] (at 50.0 µM), 36.8%; in experiment [2] (setting [7]) it was 27%; in experiment [2] (setting [8]), 95% (active); in experiment [2] (at 50.0 µM), 14.2%. For the same compound, the growth inhibition in experiment [3] (setting [7]) was 47%; in experiment [3] (setting [8]), 96% (active); in experiment [3] (at 50.0 µM), 6.3%; in experiment [4] (setting [7]), 32%; in experiment [4] (setting [8]), 53%; in experiment [4] (at 50.0 µM) it was 22.4%. The growth inhibition was 41% in experiment [5] (setting [7]); 97% (active) in experiment [5] (setting [8]); 65.4% in experiment [5] (at 50.0 µM); 52% in experiment [6] (setting [7]); 93% (active) in experiment [6] (setting [8]); 30.9% in experiment [6] (at 50.0 µM).
For `Cc1c(C2CC(=O)NC2=O)c2ccccc2n1C` (configuration not stated), the growth inhibition is 3% in experiment [1] (setting [7]); 3% in experiment [1] (setting [8]); 6.55% in experiment [1] (at 50.0 µM); -1% in experiment [2] (setting [7]); 0% in experiment [2] (setting [8]); 6.25% in experiment [2] (at 50.0 µM). Moreover, the growth inhibition in experiment [3] (setting [7]) is -1%; in experiment [3] (setting [8]), -1%; in experiment [3] (at 50.0 µM), -13.8%; in experiment [4] (setting [7]), -4%; in experiment [4] (setting [8]) it was -5%; in experiment [4] (at 50.0 µM), 69%. Also, the growth inhibition in experiment [5] (setting [7]) is 4%; in experiment [5] (setting [8]), 3%; in experiment [5] (at 50.0 µM), -20.6%; in experiment [6] (setting [7]), 2%; in experiment [6] (setting [8]), 3%; in experiment [6] (at 50.0 µM), 7.8%.
In the case of `FC(F)(F)c1nc(S)cc(=S)[nH]1`, the growth inhibition was 1% in experiment [1] (setting [7]); 13% in experiment [1] (setting [8]); -21.2% in experiment [1] (at 50.0 µM); 4% in experiment [2] (setting [7]); 17% in experiment [2] (setting [8]); 24.9% in experiment [2] (at 50.0 µM). Further, the growth inhibition is 7% in experiment [3] (setting [7]); 26% in experiment [3] (setting [8]); -5.45% in experiment [3] (at 50.0 µM); -2% in experiment [4] (setting [7]); 22% in experiment [4] (setting [8]); 54% in experiment [4] (at 50.0 µM). Moreover, the growth inhibition in experiment [5] (setting [7]) was -2%; in experiment [5] (setting [8]) it was 31%; in experiment [5] (at 50.0 µM), 58.3%; in experiment [6] (setting [7]), -4%; in experiment [6] (setting [8]) it was 10%; in experiment [6] (at 50.0 µM) it was -30%.
Consider `Oc1c(I)cc(Cl)c2cccnc12`, for which the growth inhibition in experiment [1] (setting [7]) is 64%; in experiment [1] (setting [8]), 96% (active); in experiment [1] (at 50.0 µM) it was 97.2% (active); in experiment [2] (setting [7]), 63%; in experiment [2] (setting [8]), 97% (active); in experiment [2] (at 50.0 µM), 98.3% (active). Moreover, the growth inhibition was 46% in experiment [3] (setting [7]); 97% (active) in experiment [3] (setting [8]); 97.8% (active) in experiment [3] (at 50.0 µM); 72% (active) in experiment [4] (setting [7]); 98% (active) in experiment [4] (setting [8]); 96.8% (active) in experiment [4] (at 50.0 µM). In addition, the growth inhibition in experiment [5] (setting [7]) is 39%; in experiment [5] (setting [8]), 96% (active); in experiment [5] (at 50.0 µM) it was 98.8% (active); in experiment [6] (setting [7]), 74% (active); in experiment [6] (setting [8]), 95% (active); in experiment [6] (at 50.0 µM) it was 98% (active).
Regarding `CSc1cc(C(=O)O)nc(N)n1`, the growth inhibition is 4% in experiment [1] (setting [7]); -4% in experiment [1] (setting [8]); -5.65% in experiment [1] (at 50.0 µM); 6% in experiment [2] (setting [7]); 0% in experiment [2] (setting [8]); 5% in experiment [2] (at 50.0 µM). The growth inhibition was 5% in experiment [3] (setting [7]); -1% in experiment [3] (setting [8]); -21.6% in experiment [3] (at 50.0 µM); 8% in experiment [4] (setting [7]); -1% in experiment [4] (setting [8]); 28.1% in experiment [4] (at 50.0 µM). For the same compound, the growth inhibition is 3% in experiment [5] (setting [7]); -4% in experiment [5] (setting [8]); -17.1% in experiment [5] (at 50.0 µM); 4% in experiment [6] (setting [7]); -4% in experiment [6] (setting [8]); -12.3% in experiment [6] (at 50.0 µM).
On to `COC1C=COC2(C)Oc3c(C)c(O)c4c(O)c(c(C5SCCS5)c(O)c4c3C2=O)NC(=O)/C(C)=C\C=CC(C)C(O)C(C)C(O)C(C)C(OC(C)=O)C1C` (configuration not stated), for which the growth inhibition was -3% in experiment [1] (setting [7]); 96% (active) in experiment [1] (setting [8]); 94.7% (active) in experiment [1] (at 50.0 µM); 1% in experiment [2] (setting [7]); 97% (active) in experiment [2] (setting [8]); 96.9% (active) in experiment [2] (at 50.0 µM). The growth inhibition was -5% in experiment [3] (setting [7]); 34% in experiment [3] (setting [8]); 41.5% in experiment [3] (at 50.0 µM); 14% in experiment [4] (setting [7]); 97% (active) in experiment [4] (setting [8]); 95% (active) in experiment [4] (at 50.0 µM). For the same compound, the growth inhibition is 2% in experiment [5] (setting [7]); 99% (active) in experiment [5] (setting [8]); 95.8% (active) in experiment [5] (at 50.0 µM); 4% in experiment [6] (setting [7]); 97% (active) in experiment [6] (setting [8]); 95.4% (active) in experiment [6] (at 50.0 µM).
`CCCCCN(CCCCC)CC(O)c1cc2ccccc2c2ccccc12` (configuration not stated): the growth inhibition in experiment [1] (setting [7]) was -1%; in experiment [1] (setting [8]), 98% (active); in experiment [1] (at 50.0 µM), 99.3% (active); in experiment [2] (setting [7]) it was 11%; in experiment [2] (setting [8]) it was 99% (active); in experiment [2] (at 50.0 µM) it was 99.4% (active). The growth inhibition in experiment [3] (setting [7]) was 18%; in experiment [3] (setting [8]) it was 100% (active); in experiment [3] (at 50.0 µM) it was 99.4% (active); in experiment [4] (setting [7]), -12%; in experiment [4] (setting [8]), 98% (active); in experiment [4] (at 50.0 µM), 99.2% (active). Further, the growth inhibition in experiment [5] (setting [7]) was -1%; in experiment [5] (setting [8]), 99% (active); in experiment [5] (at 50.0 µM), 99.3% (active); in experiment [6] (setting [7]), 27%; in experiment [6] (setting [8]) it was 99% (active); in experiment [6] (at 50.0 µM) it was 99.2% (active).
As to `C/C=C(/CN/C(=C\[N+](=O)[O-])c1ccccc1)c1ccccc1`, the growth inhibition in experiment [1] (setting [7]) is 0%; in experiment [1] (setting [8]) it was 87% (active); in experiment [1] (at 50.0 µM) it was 96.5% (active); in experiment [2] (setting [7]), -4%; in experiment [2] (setting [8]), 86% (active); in experiment [2] (at 50.0 µM) it was 95% (active). Besides, the growth inhibition is 0% in experiment [3] (setting [7]); 79% (active) in experiment [3] (setting [8]); 94.3% (active) in experiment [3] (at 50.0 µM); -1% in experiment [4] (setting [7]); 37% in experiment [4] (setting [8]); 75.2% (active) in experiment [4] (at 50.0 µM). The growth inhibition was 8% in experiment [5] (setting [7]); 74% (active) in experiment [5] (setting [8]); 92.7% (active) in experiment [5] (at 50.0 µM); -8% in experiment [6] (setting [7]); 84% (active) in experiment [6] (setting [8]); 95.5% (active) in experiment [6] (at 50.0 µM).
